Experimental findings from PubChem BioAssay (NCATS) are described below.

Results filed as inconclusive are left out. Entries that show only a call come without a potency. Activity calls are given as the source filed them. The call rests on the fitted dose curve; in most records, active means well fitted cell-killing curve with a large enough effect; inconclusive means small, poorly fitted or top-dose-only effect; inactive means no such curve, though single readings can be large or run the other way.
Potency means the concentration at half of the fitted maximal effect.

This assay can be described thus: qHTS of pediatric cancer cell lines to identify multiple opportunities for drug repurposing: Confirmatory screen for BT-37 cells (AID 1347117). Further: nearly all actives have a fitted effect of over 55% in size. To be noted: BT-37 pediatric cancer cells, viability; series mostly up to 45.9 µM. The text has this:
Drug repurposing or repositioning has been offered as a strategy for drug development in oncology programs. This approach has special potential for childhood cancers and other rare or orphan diseases, where the expected return on new drug development has been a disincentive to pharmaceuticals.
In this project we exploit the poly-pharmacology of drugs to discover new indications via phenotypic screening of a panel of 19 well-characterized cell lines derived from solid tumors seen in children and adolescents. The goal is to identify approved drugs with previously unrecognized anticancer properties that has the potential to reveal new mechanisms and biological processes involved in carcinogenesis or drug resistance. We employed a titration-based paradigm (quantitative high-throughput screening or qHTS), where all compounds were tested at multiple concentrations for their effect on cell viability. Concentration-response curves (CRCs) were derived directly from the primary screen, and both potency and efficacy values were used to identify compounds with robust bioactivity profiles. We screened the NIH Chemical Genomics Center (NCGC) Pharmaceutical Collection (NPC) and Mechanism Interrogation Plate (MIPE) small molecule collections of approved and investigational compounds against these cell lines; and measured metabolically active cells after 48 hours of compound treatment as a proxy for cell viability.
Assay Submitter: Nathalia J. Martinez, National Center for Advancing Translational Sciences, National Institutes of Health, Rockville, MD, USA; email: natalia.martinez@nih.gov
[1] Shen, M et al. Quantitative high-throughput phenotypic screening of pediatric cancer cell lines identifies multiple opportunities for drug repurposing. Oncotarget 2017 Dec 19;9(4):4758-4772. PMID 29435139.
The cells were obtained from University of North Carolina (UNC), Pediatric Preclinical Testing Program (PPT), and Coriell Institute (CI).
qHTS cell viability assay:
Cells were assayed in growth media at a density of 500-1,000 cells/well. Five microliters of cells were dispensed into 1,536-well, white, solid-bottom, TC-treated plates (Greiner Bio One) using a multidrop dispenser and incubated at 37 degrees C, 5% CO2, under a humidified atmosphere for 5 hours. Twenty-three nanoliters of compounds and controls (neutral control DMSO or positive control bortezomib at final concentration of 2.3 µM) were subsequently transferred by Kalypsys pintool. For primary screens, the MIPE collection was tested at 11-point dilutions (final concentrations range from 0.78 nM to 46 µM) and the NPC collection at 8-point dilutions (final concentrations range from 0.59 nM to 46 µM). Compounds tested in follow-up screens were assayed at 11-point dilutions. Cells were incubated for 48 hours, followed by addition of 3 µL of CellTiter-Glo (Promega). After a 15 min incubation at room temperature, samples were analyzed for luminescence intensity using a ViewLux High-throughput CCD imager equipped with clear filters.
Background: Quantitative high-throughput screening tests each substance at several concentrations.
For the molecule `CCCCC(CC)CNC(=O)CC(C)OC(=O)CCC(=O)O` (stereo not given), the Potency result is “inactive”.
`CCC1(c2cnc[nH]2)Cc2ccccc2C1`: the Potency is 10.4 µM (active).
For `Cc1ccc(C(=O)Oc2ccc(C(O)CNC(C)(C)C)cc2OC(=O)c2ccc(C)cc2)cc1` (stereo not given), the Potency result was “inactive”.
For the molecule `CC(C)(C)CC(=O)OCC(=O)[C@@]1(O)CC[C@H]2[C@@H]3CCC4=CC(=O)C=C[C@]4(C)[C@H]3[C@@H](O)C[C@@]21C`, the Potency result is “inactive”.
For the molecule `O=[N+]([O-])c1ccc(O)c2ncccc12`, the Potency was 7.37 µM (active).
As for `CCC1=C[C@@H]2CN(C1)Cc1c([nH]c3ccccc13)[C@@](C(=O)OC)(c1cc3c(cc1OC)N(C)[C@H]1[C@@](O)(C(=O)OC)[C@H](OC(C)=O)[C@]4(CC)C=CCN5CC[C@]31[C@@H]54)C2`, the figure is 0.0261 µM (active); as for `CC(=O)OCC(=O)[C@@]1(O)[C@H](OC(C)=O)C[C@H]2[C@@H]3CCC4=CC(=O)C=C[C@]4(C)[C@@]3(F)[C@@H](O)C[C@@]21C`, “inactive”.
Take `N=C(N)c1ccc(OCCCOc2ccc(C(=N)N)cc2)cc1`: the Potency entry is “inactive”.
Take `CC(=O)O[C@@H]1C(=O)O[C@@H]2[C@H]1OC(=O)[C@@H]2OC(C)=O`: the Potency entry is “inactive”.
With `COc1c(C)c2c(c(O)c1C/C=C(\C)CCC(=O)OCCN1CCOCC1)C(=O)OC2`, the Potency was 1.31 µM (active).
On to `CCc1cc2cc(OC)c(OC)cc2c(Cc2ccccc2)n1`, for which the Potency entry is “inactive”.
As for `CN(C)CCN(Cc1ccsc1)c1ccccn1`, the Potency entry was “inactive”.
Consider `CC[C@@]1(O)C(=O)OCc2c1cc1n(c2=O)Cc2c-1nc1ccccc1c2/C=N/OC(C)(C)C`, for which the Potency is 0.0093 µM (active).
For `C[C@H]1C[C@H]2[C@@H]3CCC4=CC(=O)C=C[C@]4(C)[C@H]3C(=O)C[C@]2(C)[C@@]1(O)C(=O)CO`, the Potency was 2.93 µM (active).
On to `CCCCC(=O)OCC(=O)[C@H]1[C@H](C)C[C@H]2[C@@H]3C[C@H](F)C4=CC(=O)C=C[C@]4(C)[C@@]3(F)[C@@H](O)C[C@@]21C`, for which the Potency is 20.8 µM (active).
On to `CCCC(=O)O[C@]1(C(=O)COC(=O)CC)CC[C@H]2[C@@H]3CCC4=CC(=O)CC[C@]4(C)[C@H]3[C@@H](O)C[C@@]21C`, for which the Potency result was “inactive”.
Regarding `Nc1ccc2cc3ccc(N)cc3nc2c1`, the Potency was 11.7 µM (active).
With `CO[C@@H]1[C@@H](OC)[C@H](C)[C@@](O)(CC(=O)O)O[C@H]1[C@H](C)[C@H]1O[C@@]2(CC[C@@](C)([C@H]3CC[C@@](C)([C@@H]4O[C@@H]([C@H]5O[C@](C)(O)[C@H](C)C[C@@H]5C)C[C@@H]4OC4C[C@H](OC)[C@@H](OC)[C@H](C)O4)O3)O2)C[C@H](O)[C@H]1C` (stereo not given in full), the Potency is 0.522 µM (active).
With `Nc1c2ccccc2nc2ccccc12`, the Potency was 2.93 µM (active).
With `CCC(=O)O[C@]1(C(=O)COC)[C@@H](C)C[C@H]2[C@@H]3CCC4=CC(=O)C=C[C@]4(C)C3(F)[C@@H](O)C[C@@]21C` (stereo not given in full), the Potency result was “inactive”.
`Cc1cc(OCCOCC[N+](C)(C)Cc2ccccc2)ccc1C(C)(C)CC(C)(C)C`: the Potency was 10.4 µM (active).
As for `C[C@]12CCC(=O)C=C1CC[C@@H]1[C@@H]2[C@@H](O)C[C@@]2(C)[C@H]1CC[C@]2(O)C(=O)COC(=O)CCC(=O)O`, the entry is “inactive”; as for `CCN(CC)CC(=O)OCC(=O)[C@@]1(O)CC[C@H]2[C@@H]3CCC4=CC(=O)CC[C@]4(C)[C@H]3[C@@H](O)C[C@@]21C`, “inactive”; as for `CCOC(=O)O[C@]1(C(=O)OCCl)CC[C@H]2[C@@H]3CCC4=CC(=O)C=C[C@]4(C)[C@H]3[C@@H](O)C[C@@]21C`, “inactive”.
As for `CC(=O)[C@@]1(O)CC[C@H]2[C@@H]3C[C@H](C)C4=CC(=O)CC[C@]4(C)[C@H]3CC[C@@]21C`, the entry is “inactive”.
